Experimental data published in PubChem BioAssay AID1159580 (chemical genetic matrix, 2015).
In all, about 5,500 compounds went through this assay and about 2,000 (36%) were called active. Inconclusive results (about 18%) are left out. Cut-off read from the data, not from the text of the source: active = normalized growth mostly below about 0.91 (no sharp cut-off); inconclusive = no clear call, values can overlap the other calls; inactive = mostly above about 0.92. Some of the results follow.

Experiment: chemical genetic growth profiling, strain panel (AID 1159580);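 note: tested at 20 µM; growth read once vehicle control cultures reached saturation at 30 °C; 1 = growth at the plate median or of vehicle wells; lower values mean less growth of the strain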
Settings: S. cerevisiae deletion strains, growth OD

Measured: normalized growth

C=C1C(=O)O[C@@H]2[C@H]3O[C@]3(C)CCC=C(C)CC[C@@H]12
active: locus YGR229C, strain SMI1, active compounds read low 0.822 | locus YJR075W, strain HOC1, active compounds read low 0.906 | locus YMR307W, strain GAS1, active compounds read low 0.766
inactive: locus YAL040C, strain CLN3, active compounds read low 0.966 | locus YCL061C, strain MRC1 (second series), active compounds read low 0.96 | locus YDR363W, strain ESC2, active compounds read low 0.969 | locus YER002W, strain NOP16, active compounds read low 0.981 | locus YNL175C, strain NOP13, active compounds read low 0.956 | locus YNL197C, strain WHI3, active compounds read low 0.95 | locus YNL224C, strain SQS1, active compounds read low 0.967 | locus YNL322C, strain KRE1, active compounds read low 0.945 | locus YOR083W, strain WHI5 (second series), active compounds read low 0.972 | locus YPL055C, strain LGE1, active compounds read low 0.945
